Test results from PubChem BioAssay AID1421 (Emory University Molecular Libraries Screening Center, 2008).
Screen size: about 1,300 compounds; about 140 (11%) were called active. How the calls were made is not given here. These entries were drawn from the full list. Measured potencies and affinities stand elsewhere.

Each compound was assayed against Prostaglandin E2 receptor EP2 subtype (Homo sapiens) (UniProt P43116) (assay: EP2 receptor modulators, dose response, cell-based, human EP2, PGE2 EC50 shift (AID 1421)). Conditions: EP2-expressing cells, PGE2 EC50 shift by compound; at 20 µM.
Prostaglandin E2 receptor EP2 subtype (Homo sapiens), sequence (P43116 whole entry, looked up): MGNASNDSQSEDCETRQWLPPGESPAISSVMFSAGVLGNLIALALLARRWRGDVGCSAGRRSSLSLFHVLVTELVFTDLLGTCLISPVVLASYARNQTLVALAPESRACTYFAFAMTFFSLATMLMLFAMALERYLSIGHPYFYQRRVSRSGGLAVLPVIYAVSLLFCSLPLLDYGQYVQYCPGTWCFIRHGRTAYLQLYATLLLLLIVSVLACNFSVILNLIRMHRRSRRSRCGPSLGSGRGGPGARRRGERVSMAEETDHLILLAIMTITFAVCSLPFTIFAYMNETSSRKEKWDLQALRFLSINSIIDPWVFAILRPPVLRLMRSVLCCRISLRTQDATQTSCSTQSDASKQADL

PGE2 EC50 with compound, inactive:
COc1cc2cc(Br)cc(Br)c2nc1C 1.2 nM, CCC1CCc2c(sc3ncnc(N4CCOCC4)c23)C1 (configuration not stated) 0.42 nM, Cc1sc(NC(=O)c2cccs2)c(C(=O)OC(C)C)c1C 0.27 nM, CCOC(=O)c1c(NC(=O)c2cccs2)sc2c1CCCC2 0.75 nM, N#CCSc1nc2ccccc2c(=O)n1C1CCCCC1 0.68 nM, O=C(OCc1ccc(Cl)cc1)c1ccccc1C(=O)c1ccccc1 0.41 nM, O=C(c1ccccc1)N1N=C(c2ccccc2)CC1c1ccccc1O (configuration not stated) 0.27 nM, O=C(Nc1nc(-c2cccs2)c(-c2ccccc2)s1)c1ccco1 0.72 nM, COc1ccc(-c2nc(NC(C)=O)sc2-c2ccc(OC)cc2)cc1 0.57 nM, CCCCCOC(=O)c1[nH]c2c(c1C)C(=O)C(C(=O)OC)C(C)C2 (configuration not stated) 0.88 nM, Nc1cccc(OCc2nc(N)nc(N)c2-c2ccc(Cl)cc2)c1 0.92 nM, CCc1c(-c2n[nH]c(=S)n2Cc2ccccc2)csc1C 0.32 nM, C=CCOc1nc(-c2ccncc2)nc2ccccc12 0.27 nM, CCOC(=O)CN(C(=O)CSc1nnc(Cc2ccccc2)n1-c1ccc(C)cc1)c1ccccc1 0.47 nM, Cc1ccc(C)c(CN2C(=O)C(C)Oc3ccc(C)cc32)c1 (configuration not stated) 0.3 nM, CCOc1nc(-c2ccccc2O)nc2ccccc12 0.32 nM, Oc1ccccc1-c1nc(N2CCCC2)c2ccccc2n1 0.3 nM, CCCC(=O)Nc1ccccc1Sc1ncnc2scc(-c3ccccc3)c12 0.74 nM, CCCCC(CC)CN1CN(CC(CC)CCCC)CC(C)(N)C1 (configuration not stated) 0.75 nM, OCCCNc1nc(-c2ccc(Br)cc2)nnc1-c1ccc(Cl)cc1 1.43 nM, COc1ccc(-n2c(COc3cccc4ccccc34)nnc2SCC#N)cc1 0.49 nM, NCCc1c(-c2ccccc2)n(-c2ccccc2)c2ccccc12 0.41 nM, FC(F)(F)c1cccc(/C=N/NC(=S)NC2CCCCC2)c1 4.2 nM, O=C(CC(Sc1ccccc1)c1cccs1)c1ccco1 (configuration not stated) 0.41 nM, CCn1c2ccccc2c2cc([N+](=O)[O-])ccc21 0.38 nM, CC(C)n1c2ccccc2c2nc3ccccc3nc21 0.41 nM, CCn1c2ccccc2c2nc3ccccc3nc21 0.63 nM, CCCSc1nc(N2CCOCC2)c2c(c1C#N)CCCC2 0.34 nM, Cc1ccc2cccc(NC(=O)c3ccc(Br)o3)c2n1 0.12 nM, Cc1cccc(-c2nc(=S)c3c(n2Cc2ccco2)CCCC3)c1 0.55 nM, COc1ccccc1CN(C)CC(=O)Nc1ccccc1-c1ccccc1 0.72 nM, CN(CC(=O)Nc1ccccc1Oc1ccccc1)Cc1ccccc1F 0.3 nM, CC(C)c1nc(SCc2c(F)cccc2Cl)c2c(=O)n(C)c(=O)n(C)c2n1 0.23 nM, CC1CN(c2nc3ccccc3cc2-c2ccccc2)CC(C)O1 (configuration not stated) 0.31 nM, CCCCn1c(-c2csc(CCC)c2)n[nH]c1=S 0.43 nM, CCCc1cc(-c2n[nH]c(=S)n2Cc2ccccc2)cs1 0.76 nM, Cc1ccc(C(=O)N2N=C(c3ccccc3)CC2(O)C(F)(F)F)o1 (configuration not stated) 0.31 nM, CCOc1cc(/C=N/NC(N)=O)ccc1OC(=O)c1ccc(C)cc1 0.42 nM, Cc1ccc2nc(-c3ccncc3)cc(-c3ccccc3)c2c1 0.17 nM, Nc1nc(Cc2ccccc2)nc(Cc2ccccc2)c1-c1ccccc1 0.43 nM, CC(C)c1ccc(OCC(=O)NC(=S)Nc2ccc3c4c(cccc24)CC3)cc1 18.6 nM, O=c1c2c(n3nnnc3n1-c1ccccc1)-c1ccccc1CC21CCCC1 0.77 nM, Nn1cnc2c(c1=O)C1(CCCCC1)Cc1ccccc1-2 0.34 nM, CCCn1c(SCC(=O)Nc2sc(C)c(C)c2C(=O)OCC)nc2c1c(=O)n(C)c(=O)n2C 0.47 nM, CCCCN1C=C(C(=O)OC)C(c2ccccc2Cl)C(C(=O)OC)=C1 0.38 nM, COc1ccc(C(=O)c2cnc3ccccc3c2-c2ccccc2)cc1 0.79 nM, CCCCOc1c(Br)cc(/C=N/O)cc1OCC 0.48 nM, O=C(CSc1nnc(-c2cc3ccccc3cc2O)n1Cc1ccco1)c1ccc(F)cc1 0.83 nM, COC(=O)c1c(NC(=O)CSc2nnc(-c3cccnc3)n2Cc2ccco2)sc(C)c1C 0.69 nM, CC(=O)c1ccc(S(=O)(=O)NCCCC(=O)NCCc2ccccn2)cc1 0.92 nM, CC(C)Cc1nc2sc3c(=O)[nH]cnc3c2c2c1CCC2 0.65 nM, C#CCSc1nc(Cc2ccc(Cl)cc2)nc2ccccc12 0.25 nM, Cc1cc(C(=O)CSc2nc3ccccc3c(=O)n2C)c(C)n1Cc1ccc2c(c1)OCO2 0.29 nM, CC(C)CCn1c(N2CCN(c3cccc(Cl)c3)CC2)nc2c1c(=O)[nH]c(=O)n2C 0.57 nM, Clc1ccc(Cn2c(/C=C/c3ccco3)nc3ccccc32)cc1 0.66 nM, COc1ccc(Cn2c(-c3ccc(OC)cc3)nc3ccccc32)cc1 0.8 nM, N#CCSc1nc2sc3c(c2c(=O)n1C1CCCCC1)CCCC3 0.32 nM
